Laboratory results: PubChem BioAssay AID1850 (Southern Research Specialized Biocontainment Screening …, 2009)
Screen size: about 310,000 compounds; about 1,000 (0.32%) were called active. These entries were drawn from the full list. Entries with a potency or affinity are not part of this list. A number with no mark means an inactive call. No rule for the calls is given here.

test: Inhibition of PhoP regulon, Salmonella typhi GFP reporter cells, confirmation, 4 h (AID 1850); conditions: Salmonella Typhi PhoP-promoter GFP reporter, fluorescence, at 50 µM, hits give high values;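 also: 0% = induced wells with vehicle and 100% = uninduced wells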

SMILES	inhibition
COc1ccc(C2C(C(C)=O)=C(O)C(=O)N2Cc2ccccc2)c(OC)c1 (configuration not stated)	-1.09%
Cc1ccc([C@@H]2[C@@H]3C(=O)N(C)C(=O)[C@@H]3[C@]3(Cc4ccccc4)C(=O)N(Cc4ccccn4)CC(=O)N23)o1	5.99%
COc1ccccc1N1CCN(C2CCCN(C(=O)c3cc(C4CC4)on3)C2)CC1 (configuration not stated)	-1.91%
O=C(C[n+]1cc(-c2ccccc2)n2c1CCCCC2)c1ccc(Br)cc1	-5.28%
CCOC(=O)N1CCN(C(=O)c2cn(CC)c3ccc(S(=O)(=O)N4CC(C)CC(C)C4)cc3c2=O)CC1 (configuration not stated)	-8.02%
O=C(COC(=O)CCN=C1NS(=O)(=O)c2ccccc21)NC1CCCCCCC1	2.68%
COc1cccc(NC(=S)NC(=O)Cc2ccc(Cl)cc2)c1	-3.77%
CCOC(=O)N/N=C/c1ccc(C)o1	-0.31%
COC(=O)N/N=C/c1ccc([N+](=O)[O-])o1	10.7%
Cc1ccc2c(c1)C(=O)CC(O)(C(F)(F)F)O2 (configuration not stated)	-10.7%
O=C(Nc1ccccc1)c1ccc(OC(=O)c2cc3ccccc3o2)cc1	1.84%
COc1ccc(OC(=O)c2cc3ccccc3o2)cc1	3.29%
CC(=O)Nc1cccc(C(=O)Nc2cccnc2)c1	5.55%
Nc1cn(C2OC(CO)C(O)C2O)c(=O)[nH]c1=O (configuration not stated)	5.11%
CC(=O)OCC1OC(n2cc(F)c(=O)[nH]c2=O)C(OC(C)=O)C1OC(C)=O (configuration not stated)	-1.38%
COc1ccccc1N1CCN(c2ccc(Cl)nn2)CC1	8.78%
Cc1ccc(C(=O)N/C(=C\c2ccccc2)C(=O)NCCCn2ccnc2)cc1	-1.23%
NC1=NC[C@@H](Cc2ccc(O)cc2)N1CCc1cccc2ccccc12	-7.1%
NCCCC[C@H]1CN=C(N)N1CCC12CC3CC(CC(C3)C1)C2	27.2%
NC1=NC[C@@H](Cc2ccc(O)cc2)N1CCC12CC3CC(CC(C3)C1)C2	-4.88%
NC1=NC[C@H](Cc2ccc(O)cc2)N1CCc1cccc(F)c1	-13.5%
COc1ccccc1N1CCN(C(=O)Cn2nc(C(F)(F)F)c3c2CCC3)CC1	-10.5%
COc1cccc(C(=O)Nc2ccc(NC(=O)Cc3ccccc3)cc2)c1	-3.24%
CC(CC12CC3CC(CC(C3)C1)C2)NCc1ccccc1O (configuration not stated)	0.38%
CC(NCc1ccncc1)C12CC3CC(CC(C3)C1)C2 (configuration not stated)	2.47%

SMILES	inhibition
NS(=O)(=O)c1cccc(NC(=O)CC23CC4CC(C2)CC(CC(=O)Nc2cccc(S(N)(=O)=O)c2)(C4)C3)c1	4.03%
c1ccc(CN2CCC(Nc3nc(-c4cccnc4)nc4ccccc34)CC2)cc1	1.57%
c1ccc(CNc2nc(-c3cccs3)nc3ccccc23)cc1	-0.13%
c1ccc(-c2nc(NC3CCCC3)c3ccccc3n2)cc1	3.11%
c1ccc(CN2CCC(Nc3ncnc4sccc34)CC2)cc1	-4.42%
O=C1N(CN2CCC3(CC2)OCCO3)c2ccccc2C12OCCCO2	1.71%
Cc1ccc(NC(=O)N2CCN(c3ncccc3C(F)(F)F)CC2)cc1	1.6%
C=CCNC(=O)C1CC(=O)N(c2ccc(OCc3ccccc3Cl)cc2)C1 (configuration not stated)	0.85%
COc1ccc(C2NC(=O)Cc3cc(OC)c(OC)cc32)cc1OC (configuration not stated)	-3.77%
Nc1ccc(C(=O)OCc2nc3c(ccc4ccccc43)[nH]2)cc1	0.78%
CN(C)CCNc1oc(COc2ccc(Cl)cc2)nc1C#N	8.61%
Cc1cccc(OCc2nc(C#N)c(NCCN(C)C)o2)c1	-1.98%
Cc1ccc(S(=O)(=O)N2CCCC(C(=O)NCCc3ccc(S(N)(=O)=O)cc3)C2)cc1 (configuration not stated)	-14.1%
COc1ccc(-c2cc(C(=O)N(C)Cc3ccccc3F)c3ccccc3n2)cc1OC	-13.2%
CCCn1nnc(NC(=S)NC(=O)/C=C/c2ccco2)n1	-16%
CC1=NN(c2nc3ccccc3[nH]2)C(=O)/C1=C/N(C)C	-13.6%
Cc1nn(-c2nc3ccccc3[nH]2)c(=O)c2ccccc12	-19.2%
CN1CC(C(=O)c2ccc(F)cc2)C(c2c(F)cccc2Cl)C1 (configuration not stated)	7.43%
CCOC(=O)c1ccccc1NC(=O)CSc1nnc(C(C)C)n1CC	1.44%
CC(C)C[C@H](NC(=O)NCc1ccccc1Cl)C(=O)O	2.59%
Cc1ccc2c(c1)c1c(n2CC(O)CNC2CCCC2)CCCC1 (configuration not stated)	14.4%
Cc1ccc2c(c1)c1c(n2CC(O)CN2CCCCCC2)CCCC1 (configuration not stated)	-2.65%
Cc1ccc2c(c1)c1c(n2CC(O)CNC(CO)(CO)CO)CCCC1 (configuration not stated)	-13.1%
Cc1ccc2c(c1)c1c(n2CC(O)CN2CCOCC2)CCCC1 (configuration not stated)	5.45%
Cc1cc(C(=O)COC(=O)c2ccc(N)cc2)c(C)n1-c1c(C)n(C)n(-c2ccccc2)c1=O	-9.39%

SMILES	inhibition
CSc1nc(N2CCOCC2)cc(N2CCOCC2)n1	2.38%
COc1ccc(Br)c(C(=O)NC2CCCC2)c1	2.12%
CCC(CC)C(=O)NCc1ccc(OC)cc1	22.8%
O=C1CN(C(=O)/C=C/c2cccc(Cl)c2)c2ccccc2N1	8.09%
O=C(CS(=O)(=O)c1ccc(F)cc1)NCc1ccccc1	-1.23%
Cc1ccc(-c2nn(-c3ccccc3)cc2CSC(=N)N)cc1	17.4%
OCc1cn(-c2ccccc2)nc1-c1ccc(-c2nn(-c3ccccc3)cc2CO)cc1	-10.8%
CNC(=O)NC(=O)COC(=O)c1ccccc1OCc1ccccc1	0.41%
C/C(=N\Nc1cccc2cccnc12)c1ccc(N)cc1	10.3%
C/C(=N/Nc1ccnc2cc(Cl)ccc12)c1ccc(O)cc1	-22.6%
CCOC(=O)N1CCN(c2ccnc3cc(Cl)ccc23)CC1	-0.34%
Oc1ccc(Nc2ccnc3cc(Cl)ccc23)cc1	-4.09%
CC(=O)N1CCC(=NNc2ccnc3cc(Cl)ccc23)CC1	0.99%
Oc1ccc(/C=N/Nc2ccnc3cc(Cl)ccc23)c(O)c1	-3.01%
Cc1noc(C)c1C(=O)NCCC1=CCCCC1	1.2%
Cn1nnnc1SCCNC(=O)C1CCC(=O)N(Cc2ccc(Cl)cc2)C1 (configuration not stated)	-10.8%
COc1ccc(NC(=O)C2CC(c3ccc(Cl)cc3)=NO2)cc1 (configuration not stated)	7.66%
CC(C)c1ccc(OCC(O)CNC(C)c2ccccc2)cc1 (configuration not stated)	1.07%
NCC(O)COCCC12CC3CC(CC(C3)C1)C2 (configuration not stated)	-0.98%
COc1cccc(OCC(O)CNC(C)c2ccccc2)c1 (configuration not stated)	6.91%
CC(NCC(O)COCc1ccc(Cl)cc1)c1ccccc1 (configuration not stated)	-6.47%
Cc1ccc(OCC(O)CNC(C)c2ccccc2)cc1C (configuration not stated)	-6.36%
COc1ccc(OCC(O)CNC(C)c2ccccc2)cc1 (configuration not stated)	1.46%
O=C(CCC1CCCN(C(=O)c2cccc(F)c2)C1)N1CCN(c2ccccn2)CC1 (configuration not stated)	-7.6%
O=C(CCNS(=O)(=O)c1ccccc1)OCC(=O)c1ccc(Br)cc1	-3.69%

SMILES	inhibition
COc1ccc(C2N(c3ccccc3)CCN2c2ccccc2)cc1O	-8.63%
COc1ccccc1Cn1c(CCCO)nc2ccccc21	1.55%
Oc1ccc(Cl)cc1CNCc1ccc(Cl)cc1	12.4%
Oc1ccc(Cl)cc1CNn1cnnc1	9.93%
CCOc1ccc(S(=O)(=O)NC(C)C(=O)NCc2ccccn2)cc1 (configuration not stated)	-3.4%
OC(CN1CC=C(/C=C/c2ccc(Br)cc2)CC1)c1ccccc1 (configuration not stated)	-9.93%
COc1ccc(/C=C/C2=CCN(C)CC2)cc1	17.2%
CCOc1ccc(S(=O)(=O)N2CCN(C(=O)c3ccncc3)CC2)cc1	-2.75%
CC1CN(C(=O)CCC(=O)NCc2ccccc2)c2ccccc2S1 (configuration not stated)	6.38%
OC(CNCC1CCCO1)Cn1c2ccc(Br)cc2c2cc(Br)ccc21 (configuration not stated)	-0.49%
OC(CNCC1CCCO1)Cn1c2ccccc2c2ccccc21 (configuration not stated)	14.3%
NC(=O)Cn1c(=O)n(CC(=O)N2CCCCC2)c(=O)c2sccc21	2.84%
COc1ccc2[nH]c(C)c(CCNCc3cc(OC)c(OC)c(OC)c3)c2c1	7.48%
COc1ccc(CNCCc2c(C)[nH]c3ccc(OC(F)(F)F)cc23)c(OC)c1	-3.23%
COc1ccc2[nH]c(C)c(CCNC(=S)Nc3ccccc3OC)c2c1	-5.5%
Cc1[nH]c2ccc(OC(F)(F)F)cc2c1CCNCc1cccc([N+](=O)[O-])c1	6.4%
O=C(CN1CCC(C(O)(c2ccccc2)c2ccccc2)CC1)Nc1cc(Cl)ccc1Cl	-20%
COc1ccccc1C(=O)NC(=O)Nc1nc(-c2ccccc2)cc(C(F)(F)F)n1	2.17%
COc1cc(/C=C/C(=O)O)ccc1O	10.8%
C/C=C/c1ccc(O)c(OC)c1	1.57%
C/C(=N\Nc1nc(C)cc(-c2ccccc2)n1)c1ccc(O)cc1	-2.43%
Cc1cccc(C)c1NC(=O)CN(C)C(=O)c1ccc2nc[nH]c2c1	1.29%
